According to article PMC13494018:
Values without a mark were called inactive. How the calls were made is not given here.

target: CD276, Q5ZPR3
Sequence (Q5ZPR3 whole entry): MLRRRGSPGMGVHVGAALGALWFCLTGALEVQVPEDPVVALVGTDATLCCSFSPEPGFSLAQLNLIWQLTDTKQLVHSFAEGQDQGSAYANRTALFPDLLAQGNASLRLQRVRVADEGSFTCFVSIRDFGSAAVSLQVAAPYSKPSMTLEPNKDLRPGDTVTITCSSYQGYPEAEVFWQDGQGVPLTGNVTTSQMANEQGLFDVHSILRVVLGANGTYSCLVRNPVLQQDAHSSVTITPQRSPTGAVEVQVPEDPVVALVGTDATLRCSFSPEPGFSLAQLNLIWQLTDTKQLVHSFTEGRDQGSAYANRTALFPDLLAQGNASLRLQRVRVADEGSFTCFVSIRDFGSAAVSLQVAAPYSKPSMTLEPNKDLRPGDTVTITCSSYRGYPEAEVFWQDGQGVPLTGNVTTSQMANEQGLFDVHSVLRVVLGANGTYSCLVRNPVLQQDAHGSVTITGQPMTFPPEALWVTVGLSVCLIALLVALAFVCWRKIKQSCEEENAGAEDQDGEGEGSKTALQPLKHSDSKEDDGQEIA

| Binder | binding in a display sort |
| --- | --- |
| design_616_e8336982-fa4d-4d7c-b06f-9007953e1994_1495_dldesign_0_cycle1_af2pred (protein) SEAELAKKFEEGLKKVEEAKKYAKKVEAKDPEKGKKLKELAGEAANAVLRGYAIPEKAEEEWAKVEKIYEEAKKIAA | not found |
| design_616_e8336982-fa4d-4d7c-b06f-9007953e1994_1205_dldesign_0_cycle1_af2pred (protein) DQAQAKAVAIKTVEGMLKKMKQLKEEAEKNAADPSIAIPKAEAIKQLAEVSMAILKAAGLDQETIDKYEKEAKALKEAAEKAAKKAKE | not found |
| design_616_e8336982-fa4d-4d7c-b06f-9007953e1994_2036_dldesign_0_cycle1_af2pred (protein) GAEELAAEARKAYNEMLELLEKAKETGKTEEYVKKAAEIGRANPIAGQMAMNTVAARDPELAAKLRKAMA | not found |
| design_616_e8336982-fa4d-4d7c-b06f-9007953e1994_1780_dldesign_0_cycle1_af2pred (protein) MASLAQGVINMVRSLAELAIKASPEEAAKLAAEAADIAIAGGEQFGAETAEEAAKILEEAAKAKPEVAPYAERVKKKLKEL | not found |
| design_616_e8336982-fa4d-4d7c-b06f-9007953e1994_1846_dldesign_0_cycle1_af2pred (protein) AQAEKEAAAAKAKRLLDQLKEFGALAVTAAAASAQQGQAYLAMARQLAANAKEEAKKTGEEGKELAAQAEATLAAAEAGVAAALAAA | not found |
| design_616_e8336982-fa4d-4d7c-b06f-9007953e1994_1581_dldesign_0_cycle1_af2pred (protein) EEARREELARKAEEKAEEIAKRLAKEGKSVEEIVEEAERYAKELLRPESEEVREEAAGRAANAAVRAYAKVSLELSA | not found |
| design_617_b3fadc1d-0db4-4da8-8433-818493aa2ab2_224_dldesign_0_cycle1_af2pred (protein) AEAQALLDQAKAYLAQGTALFQSDPSLSSQALQQFGLAYIYASRAAALATAAGDTATADAAKAVQDQALANMQAIAAS | not found |
| design_616_e8336982-fa4d-4d7c-b06f-9007953e1994_1282_dldesign_0_cycle1_af2pred (protein) AAALEVTRRTIFAMADHAYKSENLETAKAIMKTLGQIAVAAGEEVLKEAREYIEKLAKESTEEKAKALLEGFEEGVAEAKA | not found |
| design_616_e8336982-fa4d-4d7c-b06f-9007953e1994_1969_dldesign_0_cycle1_af2pred (protein) GEEEKEKKKERFEEILKKAIEGKATKEEIEQAALDGVAYDGGEAVLALLKAYAEAKDPEVRKYLAQALALAARLTAAKLRA | not found |
| design_616_e8336982-fa4d-4d7c-b06f-9007953e1994_1901_dldesign_0_cycle1_af2pred (protein) AAAARAAAAALAAEAIAAAAAAVAADPAAAAIIHAQAERARGGDAATAVRAAQAAGVLAAVLAGDEALAAAVTRRAAALLAA | not found |
| design_616_e8336982-fa4d-4d7c-b06f-9007953e1994_1848_dldesign_0_cycle1_af2pred (protein) GMAEKEKEYEEKLKEYKAKAKEAAKLTVEDPEAGAKKFKEIIEKAAKDFPERAKEIEEELLKVYREALAAAARAAIAAARA | not found |
| design_616_e8336982-fa4d-4d7c-b06f-9007953e1994_2109_dldesign_0_cycle1_af2pred (protein) AAAAQAAAADAALAAATSMLEKAKEMAATNPESAKKAATVAVDLANYAIALPAATPEQKAQAQKIKEEAEALIASL | not found |
| design_616_e8336982-fa4d-4d7c-b06f-9007953e1994_2287_dldesign_0_cycle1_af2pred (protein) TPEQLKQAAKQALAAAKALVKNAKQASLEDAKKLAEVAKDLTENAIKAAAKAGPEAEKEAKAKAEEIKKAAEEAIAAKEA | not found |
| design_616_e8336982-fa4d-4d7c-b06f-9007953e1994_2162_dldesign_0_cycle1_af2pred (protein) MLTPEQLQASINAIKAATRKAVEMARAGNEESAEKLLEVARDIAEALLKTDPEAGKEALKIVEEGEEEARKAAEEVRA | binds (active) |
| design_616_e8336982-fa4d-4d7c-b06f-9007953e1994_1403_dldesign_0_cycle1_af2pred (protein) GAARAAELQGKADYLLAKSYADAALKSPDPEKAAELLKKAKEYAERALEDPVGAPYGEKALKYIEEVEKAL | not found |
| design_616_e8336982-fa4d-4d7c-b06f-9007953e1994_1745_dldesign_0_cycle1_af2pred (protein) APLEAVAKEAAEIAAKELPEASLEDALLVAEALLNPEKAKEYFAEVKKRLSPEDAARLFQTVGKAFSQLSLKLQAALAA | not found |
| design_616_e8336982-fa4d-4d7c-b06f-9007953e1994_1400_dldesign_0_cycle1_af2pred (protein) AAAAVAIADKTIAALARQARRLAEEAIRDPDPERARRLVESAEELVRVAEDIAEAMGASPEAKEAVRRAREEVERAREVVER | not found |
| design_616_e8336982-fa4d-4d7c-b06f-9007953e1994_1719_dldesign_0_cycle1_af2pred (protein) AEAAGKAAAAAIELSREMLRIAREAGNEEVIAIAQRATAAFNQAMLDKKAGIERLKEVAKEAEELPEGKPVAELVKKAIKAFEA | not found |
| design_616_e8336982-fa4d-4d7c-b06f-9007953e1994_1283_dldesign_0_cycle1_af2pred (protein) AAAAAAAAAARAALRAELLALAEEGAKKVLAGEISLGEAVKAIMEAGAADPEAANEAAAYLIRTVMQATQAA | not found |

| Binder | binding in a display sort |
| --- | --- |
| design_616_e8336982-fa4d-4d7c-b06f-9007953e1994_1883_dldesign_0_cycle1_af2pred (protein) NAEVAKLLGQIIDELQAAQAAAAAGDLKAAAKEAQKAAEAAGKIGDPEKGKELAAGAKADPSKAVEYARQALSIASAAAIKIAA | not found |
| design_617_b3fadc1d-0db4-4da8-8433-818493aa2ab2_49_dldesign_0_cycle1_af2pred (protein) SKLSEEAKKKAEEYLKKAEEAYKLAKEDPAAGQAKLSEILTKAMEAQTEFYKKDPSNKEALDYLNKTIQTITKYLVEAAKL | not found |
| design_617_b3fadc1d-0db4-4da8-8433-818493aa2ab2_522_dldesign_0_cycle1_af2pred (protein) ADPAQASQQALNAAKAAIKSAARAAKAGNLEDAKKLAEVAADLIAQASPEQAAEALKVAKEEAAEVPEIAEYMISKAEAALAQAKARA | not found |
| design_616_e8336982-fa4d-4d7c-b06f-9007953e1994_2365_dldesign_0_cycle1_af2pred (protein) DVGAATVAAVNATAAAALAAVKEAAKLSPEEAKAATGAALAALADTVGQANKAALAHPEHSAQIVGTGVDALAAVQAAADEAIAKAKA | not found |
| design_616_e8336982-fa4d-4d7c-b06f-9007953e1994_2151_dldesign_0_cycle1_af2pred (protein) GAAAAAEETAKKVAKYLVKGDAEEAAKEALKGHTKNQAQHIVLRAANLAAKETGKSQSIYAKAAEAIALIEA | not found |
| design_617_b3fadc1d-0db4-4da8-8433-818493aa2ab2_117_dldesign_0_cycle1_af2pred (protein) AEKDEEAKKLVEKAKELAEAGLQTAQATGNVALAQAAANMAKALAKEAIRLAEDEKVKEEAKKEAKQAEKALKQAKA | not found |
| design_616_e8336982-fa4d-4d7c-b06f-9007953e1994_1142_dldesign_0_cycle1_af2pred (protein) SAKAEAAKKEYEKAKKAAEEAKKVAKAAGDEAGAAAAKALEKSAENALRNGNLEMVKQVKEIAEAEKEIAEKKLK | not found |
| design_616_e8336982-fa4d-4d7c-b06f-9007953e1994_2209_dldesign_0_cycle1_af2pred (protein) NAEAGKYLEEALKLAAEAQKAAAANPAVAPEVIAQASRLVAEAAKAALAGDTKAAKEYLEKMKELRDAAKAALAAA | not found |
| design_616_e8336982-fa4d-4d7c-b06f-9007953e1994_2432_dldesign_0_cycle1_af2pred (protein) NQTKSLAQGAIAMAEAIAEELRRLGDEESAKKVEEMAKEAKKLIEEGKYEEALKVATEGVAYGAERVAALR | not found |
| design_616_e8336982-fa4d-4d7c-b06f-9007953e1994_1845_dldesign_0_cycle1_af2pred (protein) MEEEERKKKREKAEELLAKAKEHIEAAAKQGALGDGLKFATEVVREATELDPELGEEVAKRVQQLLAEQSRQAIA | not found |
| design_616_e8336982-fa4d-4d7c-b06f-9007953e1994_1297_dldesign_0_cycle1_af2pred (protein) DPTAEAAARSAEARALRERGAAAGPEAAAVAEAAALAAQRANYYYLISYGDPSAAEAAAKAAEAEAEARELRAELEKLLAEAE | not found |
| design_617_b3fadc1d-0db4-4da8-8433-818493aa2ab2_636_dldesign_0_cycle1_af2pred (protein) TATLKEILAKVEKALELLKNASPETLNQALSLLTQAWALANKVDPAVAAAINAAIAALVDGMAKGVEVASKEGSAAAEKAIAAVKAAI | not found |
| design_617_b3fadc1d-0db4-4da8-8433-818493aa2ab2_145_dldesign_0_cycle1_af2pred (protein) LQETADKAIEAANKLAELDPEVGDALKTAAETALAQGNEAQARAVKNMAESAYKYFSAKAEAAKAAAEAAA | not found |
| design_616_e8336982-fa4d-4d7c-b06f-9007953e1994_2198_dldesign_0_cycle1_af2pred (protein) MEEERRKKAEELLEKATKELKAMQAQAEALAKAGDIGAATQLVVDAARYGAEVTREAEKIDPEVAEKMAEVTNKIIAAALKALTAYAA | not found |
| design_617_b3fadc1d-0db4-4da8-8433-818493aa2ab2_588_dldesign_0_cycle1_af2pred (protein) AAAEAAKLQAERDALIKKALEAIEEASALAKELGNQEALALVHKSLTLIAKSLGADAETGLKLAKEALKAAEAALALLKKA | not found |
| design_616_e8336982-fa4d-4d7c-b06f-9007953e1994_1227_dldesign_0_cycle1_af2pred (protein) SSGAQLVTTAGAVILAQVPPAAHPYVEAATAAGVAEGVEAFLSGLQEARKALSPEDAAVLLAATTAGLAAGAKAVIA | not found |
| design_616_e8336982-fa4d-4d7c-b06f-9007953e1994_1415_dldesign_0_cycle1_af2pred (protein) AAAALAAAVAAAKEIAADLSPEDQAIVVTAAVLAVTGAGLGQAIELARAHPAISAAIMGAAARAQAAVLAAA | not found |
| design_617_b3fadc1d-0db4-4da8-8433-818493aa2ab2_206_dldesign_0_cycle1_af2pred (protein) ADALTKKTAEAIYQQVKKRAEELLKKAKEGTPELAKELAKELKKIAEANAKALSSLGPLGEEYAKKVKEYAEKVIKEIEKII | not found |
| design_616_e8336982-fa4d-4d7c-b06f-9007953e1994_1398_dldesign_0_cycle1_af2pred (protein) PREEVERLEREVREARKRAEAATTVEQAGEAALEALEAEARARRLAEELRARGGDEELAERAERVAEEARAVFLFAAGKAIELAKA | not found |
